# Measured values reported in PMC11024108.
# Legend:
# [1] = target: Ras-related protein Rab-1B (UniProt Q9H0U4); assay: cross-link between two proteins; co-fractionation; cross-linking mass spectrometry
# [2] = target: Endoplasmic reticulum membrane protein complex subunit 7 (UniProt Q9NPA0); assay: cross-link between two proteins; affinity purification or IP with mass spectrometry; cross-linking mass spectrometry
# [3] = target: Thioredoxin-related transmembrane protein 1 (UniProt Q9H3N1); assay: as above
# Syntaxin-8 = Syntaxin-8 (UniProt Q9UNK0); assay: as above
# [4] = target: Cytochrome b-c1 complex subunit 2, mitochondrial (UniProt P22695); assay: co-fractionation; co-fractionation; cross-linking mass spectrometry
# [5] = target: ATP synthase peripheral stalk subunit OSCP, mitochondrial (UniProt P48047); assay: cross-link between two proteins; cross-linking mass spectrometry
# [6] = target: Malate dehydrogenase, mitochondrial (UniProt P40926); assay: as above
# [7] = target: NAD kinase 2, mitochondrial (UniProt Q4G0N4); assay: co-fractionation; co-fractionation; cross-linking mass spectrometry
# [8] = target: Cytochrome b-c1 complex subunit 1, mitochondrial (UniProt P31930); assay: as above
# [9] = target: Cytochrome c oxidase assembly factor 7 (UniProt Q96BR5); assay: cross-link between two proteins; affinity purification or IP with mass spectrometry; cross-linking mass spectrometry
# [10] = target: Dolichyl-diphosphooligosaccharide--protein glycosyltransferase subunit STT3B (UniProt Q8TCJ2); assay: cross-linking mass spectrometry
# [11] = target: Dolichyl-diphosphooligosaccharide--protein glycosyltransferase subunit 2 (UniProt P04844); assay: co-fractionation; co-fractionation; cross-linking mass spectrometry
# Calnexin = Calnexin (UniProt P27824); assay: cross-link between two proteins; affinity purification or IP with mass spectrometry; cross-linking mass spectrometry
# 14-3-3 protein epsilon = 14-3-3 protein epsilon (UniProt P62258); assay: cross-link between two proteins; cross-linking mass spectrometry
# 14-3-3 protein gamma = 14-3-3 protein gamma (UniProt P61981); assay: as above
# 14-3-3 protein eta = 14-3-3 protein eta (UniProt P68510); assay: as above
# 14-3-3 protein theta = 14-3-3 protein theta (UniProt P68254); assay: as above
# [12] = target: ATP synthase F(0) complex subunit e, mitochondrial (UniProt P56385); assay: as above
# [13] = target: Trifunctional enzyme subunit alpha, mitochondrial (UniProt P40939); assay: as above
# [14] = target: ATP synthase peripheral stalk subunit b, mitochondrial (UniProt P24539); assay: co-fractionation; co-fractionation; cross-linking mass spectrometry
# [15] = target: Cytochrome c oxidase subunit 4 isoform 1, mitochondrial (UniProt P13073); assay: cross-link between two proteins; affinity purification or IP with mass spectrometry; cross-linking mass spectrometry
# [16] = target: Large ribosomal subunit protein bL12m (UniProt P52815); assay: as above
# [17] = target: Myeloid-derived growth factor (UniProt Q969H8); assay: cross-linking mass spectrometry
# [18] = target: Peptidyl-prolyl cis-trans isomerase B (UniProt P23284); assay: cross-link between two proteins; cross-linking mass spectrometry
# [19] = target: Neutral alpha-glucosidase AB (UniProt Q14697); assay: cross-link between two proteins; co-fractionation; cross-linking mass spectrometry
# [20] = target: Mitochondrial import inner membrane translocase subunit Tim29 (UniProt Q9BSF4); assay: cross-link between two proteins; affinity purification or IP with mass spectrometry; cross-linking mass spectrometry
# [21] = target: AP-1 complex subunit mu-1 (UniProt Q9BXS5); assay: co-fractionation; cross-linking mass spectrometry
# [22] = target: Cytochrome b-c1 complex subunit 7 (UniProt P14927); assay: cross-link between two proteins; cross-linking mass spectrometry
# [23] = target: Cytochrome b-c1 complex subunit Rieske, mitochondrial (UniProt P47985); assay: co-fractionation; co-fractionation; cross-linking mass spectrometry
# [24] = target: Electron transfer flavoprotein subunit beta (UniProt P38117); assay: as above
# [25] = target: 10 kDa heat shock protein, mitochondrial (UniProt P61604); assay: cross-link between two proteins; cross-linking mass spectrometry
# [26] = target: Aldehyde dehydrogenase, mitochondrial (UniProt P05091); assay: as above
# [27] = target: NADH-ubiquinone oxidoreductase 75 kDa subunit, mitochondrial (UniProt P28331); assay: as above
# [28] = target: Propionyl-CoA carboxylase beta chain, mitochondrial (UniProt P05166); assay: co-fractionation; co-fractionation; cross-linking mass spectrometry
# [29] = target: AP-1 complex subunit beta-1 (UniProt Q10567); assay: cross-link between two proteins; co-fractionation; cross-linking mass spectrometry
# [30] = target: AP-2 complex subunit beta (UniProt P63010); assay: as above
# [31] = target: Pyruvate dehydrogenase E1 component subunit beta, mitochondrial (UniProt P11177); assay: as above
# [32] = target: ATP synthase F(1) complex subunit epsilon, mitochondrial (UniProt P56381); assay: cross-link between two proteins; cross-linking mass spectrometry
# [33] = target: ATPase inhibitor, mitochondrial (UniProt Q9UII2); assay: as above
# Frataxin, mitochondrial = Frataxin, mitochondrial (UniProt Q16595); assay: as above
# [34] = target: Trifunctional enzyme subunit beta, mitochondrial (UniProt P55084); assay: as above
# [35] = target: Ras-related protein Rab-11B (UniProt Q15907); assay: cross-link between two proteins; co-fractionation; cross-linking mass spectrometry
# [36] = target: MICOS complex subunit MIC60 (UniProt Q16891); assay: cross-link between two proteins; cross-linking mass spectrometry
# [37] = target: Large ribosomal subunit protein bL12m (UniProt P52815); assay: cross-linking mass spectrometry
# [38] = target: 3-hydroxyacyl-CoA dehydrogenase type-2 (UniProt Q99714); assay: cross-link between two proteins; cross-linking mass spectrometry
# [39] = target: Complement component 1 Q subcomponent-binding protein, mitochondrial (UniProt Q07021); assay: as above
# [40] = target: Methylcrotonoyl-CoA carboxylase beta chain, mitochondrial (UniProt Q9HCC0); assay: as above
# [41] = target: Mitochondrial 10-formyltetrahydrofolate dehydrogenase (UniProt Q3SY69); assay: as above
# [42] = target: Polyribonucleotide nucleotidyltransferase 1, mitochondrial (UniProt Q8TCS8); assay: as above
# [43] = target: Pyrroline-5-carboxylate reductase 2 (UniProt Q96C36); assay: as above
# [44] = target: Spectrin alpha chain, non-erythrocytic 1 (UniProt Q13813); assay: as above
# [45] = target: BLOC-1-related complex subunit 7 (UniProt Q96B45); assay: cross-link between two proteins; co-fractionation; cross-linking mass spectrometry
# [46] = target: Cytochrome c oxidase subunit 6C (UniProt P09669); assay: cross-link between two proteins; cross-linking mass spectrometry
# [47] = target: Solute carrier family 25 member 3 (UniProt Q00325); assay: co-fractionation; co-fractionation; cross-linking mass spectrometry
# [48] = target: Endoplasmic reticulum resident protein 29 (UniProt P30040); assay: cross-link between two proteins; affinity purification or IP with mass spectrometry; cross-linking mass spectrometry
# [49] = target: Leucine-rich repeat-containing protein 59 (UniProt Q96AG4); assay: as above
# [50] = target: Transmembrane emp24 domain-containing protein 9 (UniProt Q9BVK6); assay: as above
# [51] = target: ATP synthase F(1) complex subunit alpha, mitochondrial (UniProt P25705); assay: cross-link between two proteins; cross-linking mass spectrometry
# [52] = target: ATPase family AAA domain-containing protein 3A (UniProt Q9NVI7); assay: cross-link between two proteins; affinity purification or IP with mass spectrometry; cross-linking mass spectrometry
# [53] = target: Cytochrome c oxidase assembly factor 4 homolog, mitochondrial (UniProt Q9NYJ1); assay: as above
# [54] = target: MICOS complex subunit MIC19 (UniProt Q9NX63); assay: as above
# [55] = target: MICOS complex subunit MIC25 (UniProt Q9BRQ6); assay: as above
# [56] = target: Serine/threonine-protein phosphatase PGAM5, mitochondrial (UniProt Q96HS1); assay: as above
# [57] = target: TIM double twin CX3C motif protein (UniProt Q96C01); assay: as above
# 10 kDa heat shock protein, mitochondrial, sequence (P61604 whole entry): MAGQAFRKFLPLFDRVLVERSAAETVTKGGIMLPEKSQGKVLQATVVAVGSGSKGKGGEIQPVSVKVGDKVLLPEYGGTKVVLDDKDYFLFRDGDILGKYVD
# Trifunctional enzyme subunit alpha, mitochondrial, sequence (P40939 whole entry): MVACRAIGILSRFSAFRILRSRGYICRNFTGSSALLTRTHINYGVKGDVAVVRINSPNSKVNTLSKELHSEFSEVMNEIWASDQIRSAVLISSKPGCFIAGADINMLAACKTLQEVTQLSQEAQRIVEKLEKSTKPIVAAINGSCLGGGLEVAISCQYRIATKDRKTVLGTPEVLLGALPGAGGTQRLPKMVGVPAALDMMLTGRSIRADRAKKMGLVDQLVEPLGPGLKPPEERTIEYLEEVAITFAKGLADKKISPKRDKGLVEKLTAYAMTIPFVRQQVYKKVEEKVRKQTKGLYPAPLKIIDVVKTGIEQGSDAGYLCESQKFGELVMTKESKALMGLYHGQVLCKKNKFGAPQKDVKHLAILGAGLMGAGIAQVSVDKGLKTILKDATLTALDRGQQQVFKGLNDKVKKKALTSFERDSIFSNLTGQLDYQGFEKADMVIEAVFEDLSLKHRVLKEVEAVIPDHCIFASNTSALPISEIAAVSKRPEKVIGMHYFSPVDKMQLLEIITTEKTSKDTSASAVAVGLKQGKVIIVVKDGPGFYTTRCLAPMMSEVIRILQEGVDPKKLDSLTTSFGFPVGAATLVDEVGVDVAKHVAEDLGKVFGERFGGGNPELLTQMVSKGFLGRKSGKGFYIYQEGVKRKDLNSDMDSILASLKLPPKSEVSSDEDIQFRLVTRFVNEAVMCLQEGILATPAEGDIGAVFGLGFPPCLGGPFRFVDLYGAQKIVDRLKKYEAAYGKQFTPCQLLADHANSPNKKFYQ
# Calnexin, sequence (P27824 whole entry): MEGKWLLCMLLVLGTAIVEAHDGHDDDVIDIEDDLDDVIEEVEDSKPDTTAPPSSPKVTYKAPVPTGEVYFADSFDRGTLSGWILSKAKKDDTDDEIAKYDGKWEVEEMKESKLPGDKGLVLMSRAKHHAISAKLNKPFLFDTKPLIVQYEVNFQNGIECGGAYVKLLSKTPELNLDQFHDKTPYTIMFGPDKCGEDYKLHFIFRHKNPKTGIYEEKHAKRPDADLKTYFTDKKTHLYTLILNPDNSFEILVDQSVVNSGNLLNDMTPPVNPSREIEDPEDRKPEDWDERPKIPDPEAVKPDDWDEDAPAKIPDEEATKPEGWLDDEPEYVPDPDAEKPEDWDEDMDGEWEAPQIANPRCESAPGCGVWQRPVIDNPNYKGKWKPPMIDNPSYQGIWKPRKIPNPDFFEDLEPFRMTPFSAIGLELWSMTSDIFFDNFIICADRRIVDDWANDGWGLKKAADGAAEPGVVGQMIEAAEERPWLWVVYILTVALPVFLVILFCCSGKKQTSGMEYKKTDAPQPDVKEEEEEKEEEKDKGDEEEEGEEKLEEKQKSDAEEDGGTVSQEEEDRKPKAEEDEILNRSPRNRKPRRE
# Complement component 1 Q subcomponent-binding protein, mitochondrial, sequence (Q07021 whole entry): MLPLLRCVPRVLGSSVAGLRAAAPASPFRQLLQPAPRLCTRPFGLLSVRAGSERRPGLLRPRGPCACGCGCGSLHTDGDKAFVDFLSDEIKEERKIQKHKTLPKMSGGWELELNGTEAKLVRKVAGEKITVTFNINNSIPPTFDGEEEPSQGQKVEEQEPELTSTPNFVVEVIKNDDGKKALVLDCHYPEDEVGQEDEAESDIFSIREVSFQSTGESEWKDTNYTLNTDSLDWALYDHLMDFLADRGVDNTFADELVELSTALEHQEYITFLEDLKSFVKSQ
# Cytochrome c, P99999, sequence (P99999 whole entry): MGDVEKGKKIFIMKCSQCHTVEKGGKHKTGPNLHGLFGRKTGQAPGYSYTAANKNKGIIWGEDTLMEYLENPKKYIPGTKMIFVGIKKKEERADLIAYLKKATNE
# Thioredoxin-related transmembrane protein 1, sequence (Q9H3N1 whole entry): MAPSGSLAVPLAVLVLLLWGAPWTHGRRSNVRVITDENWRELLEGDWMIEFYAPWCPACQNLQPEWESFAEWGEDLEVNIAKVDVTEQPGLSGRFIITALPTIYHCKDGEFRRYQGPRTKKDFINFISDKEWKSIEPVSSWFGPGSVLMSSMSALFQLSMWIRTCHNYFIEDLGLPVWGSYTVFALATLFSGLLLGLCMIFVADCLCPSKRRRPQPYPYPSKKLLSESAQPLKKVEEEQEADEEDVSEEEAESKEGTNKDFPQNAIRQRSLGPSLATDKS
# 14-3-3 protein eta, sequence (P68510 whole entry): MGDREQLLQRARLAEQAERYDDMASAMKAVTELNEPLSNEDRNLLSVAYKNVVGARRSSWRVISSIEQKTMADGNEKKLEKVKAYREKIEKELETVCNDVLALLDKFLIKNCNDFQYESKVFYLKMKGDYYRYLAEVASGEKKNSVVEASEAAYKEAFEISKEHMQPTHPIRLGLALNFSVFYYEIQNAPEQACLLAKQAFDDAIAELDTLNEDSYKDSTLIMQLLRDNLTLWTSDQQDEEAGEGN
# MICOS complex subunit MIC19, sequence (Q9NX63 whole entry, one chain of several): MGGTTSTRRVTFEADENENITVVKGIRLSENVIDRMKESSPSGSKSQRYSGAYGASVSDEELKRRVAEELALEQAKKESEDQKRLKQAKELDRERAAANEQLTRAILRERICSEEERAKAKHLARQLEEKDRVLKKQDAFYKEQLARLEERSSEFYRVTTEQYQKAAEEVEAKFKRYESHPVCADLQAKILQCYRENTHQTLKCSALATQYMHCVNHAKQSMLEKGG
# Cytochrome c oxidase subunit 4 isoform 1, mitochondrial, sequence (P13073 whole entry, canonical isoform): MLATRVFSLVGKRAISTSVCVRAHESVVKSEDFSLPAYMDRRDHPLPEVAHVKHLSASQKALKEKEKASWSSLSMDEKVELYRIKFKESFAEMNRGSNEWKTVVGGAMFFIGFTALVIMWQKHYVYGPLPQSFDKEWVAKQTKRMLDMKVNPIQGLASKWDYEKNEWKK
# Aldehyde dehydrogenase, mitochondrial, sequence (P05091 whole entry): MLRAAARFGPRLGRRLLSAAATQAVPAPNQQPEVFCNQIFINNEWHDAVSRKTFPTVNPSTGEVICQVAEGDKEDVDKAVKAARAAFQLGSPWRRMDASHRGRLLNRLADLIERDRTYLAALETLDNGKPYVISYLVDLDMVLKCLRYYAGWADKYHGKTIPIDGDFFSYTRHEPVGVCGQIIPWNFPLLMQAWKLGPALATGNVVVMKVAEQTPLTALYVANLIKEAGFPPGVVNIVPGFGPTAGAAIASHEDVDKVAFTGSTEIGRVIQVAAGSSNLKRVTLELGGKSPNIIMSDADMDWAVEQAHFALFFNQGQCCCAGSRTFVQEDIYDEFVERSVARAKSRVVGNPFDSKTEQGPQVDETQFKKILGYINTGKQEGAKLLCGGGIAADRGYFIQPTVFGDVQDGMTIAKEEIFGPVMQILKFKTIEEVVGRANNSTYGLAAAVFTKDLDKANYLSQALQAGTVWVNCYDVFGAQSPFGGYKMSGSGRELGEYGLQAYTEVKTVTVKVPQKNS
# 14-3-3 protein epsilon, sequence (P62258 whole entry): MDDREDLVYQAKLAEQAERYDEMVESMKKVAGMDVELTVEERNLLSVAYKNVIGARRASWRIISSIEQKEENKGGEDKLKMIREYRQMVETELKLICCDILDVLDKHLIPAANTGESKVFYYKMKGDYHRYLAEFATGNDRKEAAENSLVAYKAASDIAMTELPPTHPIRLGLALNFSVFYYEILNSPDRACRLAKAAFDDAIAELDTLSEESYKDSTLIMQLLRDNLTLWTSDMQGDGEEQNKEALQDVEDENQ
# Myeloid-derived growth factor, sequence (Q969H8 whole entry): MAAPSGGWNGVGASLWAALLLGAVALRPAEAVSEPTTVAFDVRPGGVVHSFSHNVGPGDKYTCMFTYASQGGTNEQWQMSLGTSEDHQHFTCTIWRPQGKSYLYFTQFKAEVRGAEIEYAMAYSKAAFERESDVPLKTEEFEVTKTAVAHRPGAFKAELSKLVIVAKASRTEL
# ATP synthase peripheral stalk subunit OSCP, mitochondrial, sequence (P48047 whole entry): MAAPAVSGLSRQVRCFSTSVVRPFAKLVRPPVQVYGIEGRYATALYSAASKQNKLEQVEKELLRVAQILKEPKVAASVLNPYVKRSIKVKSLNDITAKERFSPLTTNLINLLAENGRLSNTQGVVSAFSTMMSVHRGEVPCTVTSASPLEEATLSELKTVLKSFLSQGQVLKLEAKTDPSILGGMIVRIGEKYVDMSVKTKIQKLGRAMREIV
# 14-3-3 protein theta, sequence (P68254 whole entry): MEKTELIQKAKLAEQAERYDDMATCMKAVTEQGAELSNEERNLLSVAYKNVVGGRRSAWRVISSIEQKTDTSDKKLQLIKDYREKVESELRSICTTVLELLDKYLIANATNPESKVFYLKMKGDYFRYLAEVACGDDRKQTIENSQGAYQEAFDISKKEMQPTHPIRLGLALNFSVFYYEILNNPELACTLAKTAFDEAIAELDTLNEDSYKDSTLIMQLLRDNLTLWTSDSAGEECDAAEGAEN
# Dolichyl-diphosphooligosaccharide--protein glycosyltransferase subunit 2, sequence (P04844 whole entry): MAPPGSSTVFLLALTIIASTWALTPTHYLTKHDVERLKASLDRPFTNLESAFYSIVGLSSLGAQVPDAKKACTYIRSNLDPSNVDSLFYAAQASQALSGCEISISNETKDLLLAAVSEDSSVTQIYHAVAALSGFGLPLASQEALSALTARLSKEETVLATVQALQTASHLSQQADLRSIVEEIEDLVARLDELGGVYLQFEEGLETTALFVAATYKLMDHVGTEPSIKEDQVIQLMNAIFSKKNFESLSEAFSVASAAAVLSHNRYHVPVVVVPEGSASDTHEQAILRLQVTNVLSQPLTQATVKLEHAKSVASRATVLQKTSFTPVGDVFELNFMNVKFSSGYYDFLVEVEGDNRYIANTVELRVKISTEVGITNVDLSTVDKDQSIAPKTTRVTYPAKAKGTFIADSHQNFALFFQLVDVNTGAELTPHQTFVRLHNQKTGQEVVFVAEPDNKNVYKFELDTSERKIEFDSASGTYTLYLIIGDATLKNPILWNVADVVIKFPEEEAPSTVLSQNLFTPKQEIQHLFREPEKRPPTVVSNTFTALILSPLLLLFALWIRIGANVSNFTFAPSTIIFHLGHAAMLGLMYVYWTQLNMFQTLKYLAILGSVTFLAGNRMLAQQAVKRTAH
substance,measurement,setting,value
"Ras-related protein Rab-1A, P62820",listed as a hit,[1],yes
"ER membrane protein complex subunit 1, Q8N766",listed as a hit,[2],yes
same,listed as a hit,[3],yes
"Flotillin-1, O75955",listed as a hit,Syntaxin-8,yes
"Cytochrome c1, heme protein, mitochondrial, P08574",listed as a hit,[4],yes
"Citrate synthase, mitochondrial, O75390",listed as a hit,[5],yes
same,listed as a hit,[6],yes
same,listed as a hit,[7],yes
"Cytochrome b-c1 complex subunit 2, mitochondrial, P22695",listed as a hit,[8],yes
"Tetratricopeptide repeat protein 19, mitochondrial, Q6DKK2",listed as a hit,[9],yes
"Dolichyl-diphosphooligosaccharide--protein glycosyltransferase subunit 1, P04843",listed as a hit,[10],yes
same,listed as a hit,[11],yes
same,listed as a hit,Calnexin,yes
"14-3-3 protein theta, P27348",listed as a hit,14-3-3 protein epsilon,yes
same,listed as a hit,14-3-3 protein gamma,yes
"Mitochondrial import inner membrane translocase subunit TIM50, Q3ZCQ8",listed as a hit,[9],yes
"14-3-3 protein zeta/delta, P63101",listed as a hit,14-3-3 protein eta,yes
same,listed as a hit,14-3-3 protein theta,yes
"ATP synthase F(0) complex subunit g, mitochondrial, O75964",listed as a hit,[12],yes
same,listed as a hit,[13],yes
same,listed as a hit,[14],yes
same,listed as a hit,[15],yes
"Heterogeneous nuclear ribonucleoproteins C1/C2, P07910",listed as a hit,[16],yes
"Dynamin-like GTPase OPA1, mitochondrial, O60313",listed as a hit,[9],yes
"Dolichol-phosphate mannosyltransferase subunit 1, O60762",listed as a hit,Calnexin,yes
"Glucosidase 2 subunit beta, P14314",listed as a hit,[17],yes
same,listed as a hit,[18],yes
same,listed as a hit,[19],yes
"Mitochondrial import inner membrane translocase subunit Tim10, P62072",listed as a hit,[20],yes
"Myristoylated alanine-rich C-kinase substrate, P29966",listed as a hit,[9],yes
"AP-1 complex subunit beta-1, Q10567",listed as a hit,[21],yes
"Cytochrome b-c1 complex subunit 8, O14949",listed as a hit,[22],yes
same,listed as a hit,[23],yes
"Electron transfer flavoprotein subunit alpha, mitochondrial, P13804",listed as a hit,[24],yes
"Cytochrome c oxidase assembly factor 6 homolog, Q5JTJ3",listed as a hit,[9],yes
"Aspartate aminotransferase, mitochondrial, P00505",listed as a hit,[25],yes
same,listed as a hit,[26],yes
same,listed as a hit,[6],yes
same,listed as a hit,[27],yes
"Propionyl-CoA carboxylase alpha chain, mitochondrial, P05165",listed as a hit,[28],yes
"AP-2 complex subunit alpha-1, O95782",listed as a hit,[29],yes
same,listed as a hit,[30],yes
"Pyruvate dehydrogenase E1 component subunit alpha, somatic form, mitochondrial, P08559",listed as a hit,[6],yes
same,listed as a hit,[31],yes
"ATP synthase F(1) complex subunit alpha, mitochondrial, P25705",listed as a hit,[25],yes
same,listed as a hit,[32],yes
same,listed as a hit,[33],yes
same,listed as a hit,"Frataxin, mitochondrial",yes
same,listed as a hit,[6],yes
same,listed as a hit,[13],yes
same,listed as a hit,[34],yes
"Ras-related protein Rab-11A, P62491",listed as a hit,[35],yes
"Cytochrome c, P99999",listed as a hit,[36],yes
same,listed as a hit,[9],yes
"Stress-70 protein, mitochondrial, P38646",listed as a hit,[37],yes
same,listed as a hit,[25],yes
same,listed as a hit,[38],yes
same,listed as a hit,[39],yes
same,listed as a hit,[6],yes
same,listed as a hit,[40],yes
same,listed as a hit,[41],yes
same,listed as a hit,[42],yes
same,listed as a hit,[43],yes
same,listed as a hit,[44],yes
"Cytochrome c oxidase assembly factor SCO2, O43819",listed as a hit,[9],yes
"Cytochrome c oxidase copper chaperone, Q14061",listed as a hit,[9],yes
"Dolichyl-diphosphooligosaccharide--protein glycosyltransferase subunit 2, P04844",listed as a hit,Calnexin,yes
"Biogenesis of lysosome-related organelles complex 1 subunit 1, P78537",listed as a hit,[45],yes
"ADP/ATP translocase 2, P05141",listed as a hit,[46],yes
same,listed as a hit,[6],yes
same,listed as a hit,[13],yes
same,listed as a hit,[47],yes
"Calnexin, P27824",listed as a hit,[48],yes
same,listed as a hit,[49],yes
same,listed as a hit,[3],yes
same,listed as a hit,[50],yes
"NADPH:adrenodoxin oxidoreductase, mitochondrial, P22570",listed as a hit,[25],yes
same,listed as a hit,[51],yes
same,listed as a hit,[39],yes
same,listed as a hit,[6],yes
"Cytochrome c oxidase assembly factor 7, Q96BR5",listed as a hit,[52],yes
same,listed as a hit,[53],yes
same,listed as a hit,[54],yes
same,listed as a hit,[55],yes
same,listed as a hit,[56],yes
same,listed as a hit,[57],yes
